# Where “and” joins values, the source holds several entries; their conditions need not be identical. Identical values can stand only once. Records with an inconclusive call do not appear. Calls of active or inactive are those of the source. Calls come from the whole dose curve; as a rule, active = well fitted curve in the direction sought with a large enough effect; inconclusive = small, poorly fitted or top-dose-only effect, or another doubt; inactive = no such curve, though single readings can be large; an effect the other way counts as inactive or inconclusive.
# Columns and labels:
# [1] = Primary qHTS for inhibitors of nuclear receptor binding SET domain protein 2 (NSD2) in an isogenic RCH-ACV NSD2 p.E1099K mutant (9B) (AID 1645876); settings: RCH-ACV NSD2 E1099K (9B) viability, CellTiter-Glo, 72 h; series mostly up to 44.9 µM; note: nearly all actives have a fitted effect of over 70% in size; note: potency is the fitted concentration of half-maximal effect
# [2] = Primary qHTS for inhibitors of nuclear receptor binding SET domain protein 2 (NSD2) in an RCH-ACV wild type WT cells (2C) (AID 1645877); settings: RCH-ACV (leukaemia line) NSD2 WT (2C) viability, CellTiter-Glo, 72 h; series mostly up to 44.9 µM; note: nearly all actives have a fitted effect of over 70% in size; note: potency is the fitted concentration of half-maximal effect
# [3] = Viability counterscreen for antagonist of constitutive androstane receptor (CAR) against the NCATS DSHEA and TCM libraries (AID 1794837); settings: CAR reporter cell line viability counterscreen, qHTS; series mostly up to 40 µM;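 note: compound exposure lasted 24 h before viability reading; 0% is about no effect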
# Method in brief: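 Counterscreen performed in a 1536-well qHTS format using HepG2-CYP2B6-hCAR cells; samples titrated in the presence of 48 uM CITCO, with viability measured fluorometrically (405/540 nm) after 24 h.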
# [4] = Viability counterscreen for agonist of constitutive androstane receptor (CAR) against the NCATS DSHEA and TCM libraries (AID 1794838); settings: HepG2 cell viability counterscreen, CAR agonist assay, co-treated with 0.75 µM CAR antagonist; series mostly up to 40 µM;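 note: HepG2 cells with CYP2B6 reporter and hCAR plus 0.75 µM PK11195 antagonist; cells exposed to compound for 24 h; 0% is about no effect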
# Method in brief: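 Multiplexed counterscreen: after 24 h compound exposure with 0.75 uM PK11195, HepG2-CYP2B6-hCAR viability was quantified fluorimetrically (CellTiter-Fluor, 405/540 nm) prior to the ONE-Glo luciferase read.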
# [5] = molecular target: Catechol O-methyltransferase (Homo sapiens) (UniProt P21964); assay: Confirmatory Screen for Target Class Profiling of Small Molecule Inhibitors of Methyltransferases (AID 1745852); settings: MTase-Glo luminescence, SAH detection, recombinant enzyme; measured here: COMT max response; stronger effect = lower value; for activity change, negative = inhibition: % is set by controls: 0 for no effect and ±100 for the full control effect
# Chain of Catechol O-methyltransferase (Homo sapiens) (P21964 whole entry, looked up): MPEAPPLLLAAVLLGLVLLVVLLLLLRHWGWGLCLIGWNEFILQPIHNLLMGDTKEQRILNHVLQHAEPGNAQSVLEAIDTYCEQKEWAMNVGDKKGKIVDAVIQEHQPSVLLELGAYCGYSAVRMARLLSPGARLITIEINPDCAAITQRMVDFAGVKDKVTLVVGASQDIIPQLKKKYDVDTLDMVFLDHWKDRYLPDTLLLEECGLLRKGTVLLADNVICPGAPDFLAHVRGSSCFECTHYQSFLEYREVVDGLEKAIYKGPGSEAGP
# [6] = molecular target: Guanidinoacetate N-methyltransferase (Homo sapiens) (UniProt Q14353); assay: as above; settings: MTase-Glo luminescence, SAH detection, recombinant enzyme; activity change, negative = inhibition: at 57.3 µM (top of the series); series mostly up to 57.3 µM
# [7] = molecular target: Nicotinamide N-methyltransferase (Homo sapiens) (UniProt P40261); assay: as above; settings: MTase-Glo luminescence, SAH detection, recombinant enzyme; measured here: NNMT max response; stronger effect = lower value
# Chain of Nicotinamide N-methyltransferase (Homo sapiens) (P40261 whole entry, looked up): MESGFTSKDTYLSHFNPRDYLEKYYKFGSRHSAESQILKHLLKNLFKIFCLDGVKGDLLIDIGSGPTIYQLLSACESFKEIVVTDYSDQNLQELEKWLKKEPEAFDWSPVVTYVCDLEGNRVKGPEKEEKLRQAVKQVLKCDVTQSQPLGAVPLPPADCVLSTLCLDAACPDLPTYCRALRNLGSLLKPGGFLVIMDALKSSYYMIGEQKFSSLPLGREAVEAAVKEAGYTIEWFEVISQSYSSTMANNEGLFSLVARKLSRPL
# [8] = molecular target: Phenylethanolamine N-methyltransferase (Homo sapiens) (UniProt P11086); assay: as above; settings: MTase-Glo luminescence, SAH detection, recombinant enzyme; measured here: PNMT max response; stronger effect = lower value
# Chain of Phenylethanolamine N-methyltransferase (Homo sapiens) (P11086 whole entry, looked up): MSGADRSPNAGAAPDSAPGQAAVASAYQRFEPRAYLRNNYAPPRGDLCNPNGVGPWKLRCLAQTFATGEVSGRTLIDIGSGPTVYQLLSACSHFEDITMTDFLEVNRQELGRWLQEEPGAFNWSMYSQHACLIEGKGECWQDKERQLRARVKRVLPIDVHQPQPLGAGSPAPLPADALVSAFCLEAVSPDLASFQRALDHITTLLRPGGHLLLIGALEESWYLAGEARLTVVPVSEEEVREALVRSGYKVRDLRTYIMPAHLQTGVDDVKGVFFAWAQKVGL
compound,measurement,setting,value
COc1cc(O)c2c(c1)C1OC1C[C@H](O)[C@H](O)C(=O)C=CC[C@H](C)OC2=O (some centres not stated),Potency,[1],3.72 µM (active)
same,Potency,[2],3.32 µM (active)
O=C1c2c(O)cccc2[C@@H]([C@@H]2O[C@H](CO)[C@@H](O)[C@H](O)[C@H]2O)c2cc(CO)cc(O)c21,outcome,[3],inactive
same,outcome,[4],inactive
CCN(CC)Cc1ccc2cc(COC(=O)Nc3ccc(C(=O)NO)cc3)ccc2c1,Potency,[1],290 nM (active) and 742 nM (active)
same,Potency,[2],230 nM (active) and 525 nM (active)
same,activity,[5],0%
same,"activity change, negative = inhibition",[6],-6.61%
same,activity,[7],-7.87%
same,activity,[8],-6.29%
OC[C@H]1OC(O)C[C@@H](O)[C@H]1O (some centres not stated),Potency,[1],inactive
same,Potency,[2],inactive
